Data taken from PubChem BioAssay AID651821 (The Scripps Research Institute Molecular Screening Center, 2012).
Hit rate of the full screen: of about 370,000 compounds, about 4,700 (1.3%) were called active.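 How the source made its calls: active means inhibition above the plate cutoff, the mean of all test compounds on that plate plus 3 SD (cut at about 35% in these data); inactive means the rest.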 Only a selection was taken, and actives are over-represented in it overall.

Assay: small molecules binding CAG repeat RNA – biochemical, fluorescence, primary screen (AID 651821);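 further: 0% = DMSO alone and 100% = 100 µM mitoxantrone as full dye displacement; higher means more dye released from RNA so lower well fluorescence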
Conditions: r(CAG) RNA repeat, TO-PRO-1 dye displacement fluorescence; at 3 µM; hits give high values

SMILES	inhibition
CC(C)CNc1cccc2c1S(=O)(=O)N(Cc1cn(Cc3ccccc3C(F)(F)F)nn1)Cc1ccccc1O2	7.51% (inactive)
COc1ccc(C(CNC(=O)c2ccc(S(=O)(=O)Nc3ccccc3C)cc2)N2CCOCC2)cc1 (centres undefined)	-3.71% (inactive)
CC(=O)NC(c1ccccc1)c1nc(-c2cccc(C(C)C)c2)cs1 (centres undefined)	0.86% (inactive)
COC(=O)C[C@@H]1CC[C@@H]2[C@@H](COc3ccc(NC(=O)Nc4ccc(F)c(F)c4)cc3C(=O)N2C)O1	3.67% (inactive)
Cc1cc(NS(=O)(=O)c2ccc(NC(=S)NC(=O)c3ccc(F)cc3Cl)cc2)no1	33.1% (inactive)
O=c1cc(CN2CCN(S(=O)(=O)/C=C/c3ccccc3)CC2)c2ccc(O)cc2o1	40% (active)
COc1ccc(-c2cc(=O)oc3cc(OCC(=O)N[C@@H](Cc4c[nH]c5ccccc45)C(=O)O)ccc23)cc1	55.5% (active)
Nc1ncnc2c1ncn2C1OC(CO)CC1O (centres undefined)	0.74% (inactive)
Cc1nnc(SC(C(=O)Nc2cc(Cl)cc(Cl)c2)c2ccccc2)[nH]c1=O (centres undefined)	80.2% (active)
CN(C)CCCCCN(C)Cc1cc2ccccc2o1	-1.3% (inactive)
Cc1ccc(Nc2nc(-c3ccc(O)cc3O)cs2)nc1	36.2% (active)
Cc1cccc(C(=O)NC(=S)N2CCN(c3ccc([N+](=O)[O-])cc3)CC2)c1	1.75% (inactive)
CNC(=O)COc1ccc(S(=O)(=O)Nc2ccccc2)cc1	0.86% (inactive)
CCOC(=O)c1c(C)nn(-c2ncccc2NC(=O)CCC(=O)O)c1C	3.15% (inactive)
COc1ccc(CN2C(=O)N3Cc4cc(OC)ccc4C3CS2(=O)=O)cc1 (centres undefined)	1.88% (inactive)
O=c1ccc2cc(S(=O)(=O)Nc3ccccc3F)ccc2o1	-1.01% (inactive)
COCCCNC(=O)C[C@H]1C[C@@]2(C(=O)OC)C(=C[C@H](C(C)(C)C)O[C@@H]2C)N(Cc2ccc(Cl)cc2Cl)C1=O	1.45% (inactive)
C=CCN(C)CC#Cc1ccccc1	-0.11% (inactive)
O=C(Nc1cccc(F)c1)c1cc(-c2ccco2)nc2ccccc12	35% (active)
Cc1cc(Br)cn2c(Cc3ccccc3C(F)(F)F)c(-c3ccc(Cl)cc3)nc12	11.8% (inactive)
O=C(CCS(=O)(=O)c1ccccc1)Nc1ccc(Cl)c(Cl)c1	5.15% (inactive)

SMILES	inhibition
Cc1ccc(S(=O)(=O)N2CCCC2CO)cc1 (centres undefined)	-2.42% (inactive)
C#CCNC(=O)C[C@H]1C[C@@]2(C(=O)OC)C(=C[C@H](C(C)C)O[C@@H]2C2CC2)N(Cc2ccco2)C1=O	-0.82% (inactive)
CC(C)CNC(=O)OCc1cn(Cc2ccc(F)cc2)nn1	0.38% (inactive)
O=C(N[C@H](Cc1ccccc1)C(=O)N1CCCN(Cc2cccs2)CC1)[C@H]1O[C@@H](n2ccc(=O)[nH]c2=O)[C@H](O)[C@@H]1O	1.68% (inactive)
O=C(N/N=C/c1sc(N2CCCCC2)nc1-c1cccs1)c1cccnc1	5.88% (inactive)
CN(C)Cc1cn(-c2ccc(-c3noc4c3C(=O)N(CC(=O)N3CCOCC3)CC4)cc2)nn1	4.11% (inactive)
Cc1ccc(S(=O)(=O)N(Cc2ccccc2)c2ccccn2)cc1[N+](=O)[O-]	-3.84% (inactive)
CCC(=O)Nc1ccc2c(c1)C(=O)N(C)[C@@H]1CC[C@@H](CC(=O)NCCc3ccccc3)O[C@H]1CO2	0.85% (inactive)
CCOC(=O)[C@]12CCCC=C1N(CCCOC)C(=O)[C@@H]2CC(=O)N1CCOCC1	0.28% (inactive)
C[C@H](C(=O)N(C)c1ccccc1)[C@@H](O)c1ccc(Cl)cc1	-1.76% (inactive)
CCN(CC)Cc1c(C(=O)OC)nnn1-c1nonc1N	-2.7% (inactive)
CCCCN1CCN(C(=O)c2ccc3c(c2)NC(=O)C(C)(C)O3)CC1	-0.58% (inactive)
O=C(O)c1ccccc1/C=N/Nc1ccc(S(=O)(=O)Nc2ccc(Cl)cc2)cc1[N+](=O)[O-]	67% (active)
CCn1c(SCC(C)=O)nc2sc3c(c2c1=O)CCCC3	4.43% (inactive)
C[C@H]1CN([C@@H](C)CO)C(=O)CCCn2nncc2CO[C@@H]1CN(C)C(=O)Nc1ccc(N2CCN(C)CC2)cc1	4.52% (inactive)
C#CCN([C@H](C(=O)OC)C(C)CC)S(=O)(=O)c1ccccc1Br (some centres undefined)	-1.79% (inactive)
COC(=O)[C@]12C[C@H](CC(=O)NCCCCc3ccccc3)C(=O)N(Cc3ccc4c(c3)OCO4)C1=C[C@H](C(C)(C)C)O[C@@H]2C	9.49% (inactive)
O=C(NCCOc1ccccc1F)Nc1ccc(Br)cc1	5.19% (inactive)
CC(CCN1CCC(C(O)(c2ccccc2)c2ccccc2)CC1)Oc1ccc(C(F)(F)F)cc1 (centres undefined)	2.52% (inactive)
CCOC(=O)CNC(=O)N(C)[C@H]1C[C@H]2c3[nH]c4c(-c5ccc6c(c5)OCO6)cccc4c3CCN2C(=O)[C@H]1[C@H](C)O	9.34% (inactive)
CC1CCCN(S(=O)(=O)c2ccc(C(=O)Nc3nnc(-c4ccncc4)o3)cc2)C1 (centres undefined)	35% (active)

SMILES	inhibition
COc1cc(/C=C/C(=O)O)cc(S(=O)(=O)Nc2ccccc2C(=O)NCCc2ccccc2)c1OC	31.7% (inactive)
O=C(NNC(=S)NCCCN1CCOCC1)c1ccncc1	-0.42% (inactive)
CCCCN(C(C)=O)c1ccc2c(c1)C1CC2CCN1Cc1ccccc1 (centres undefined)	-3.96% (inactive)
Cc1ccc2cc(/C=N/Nc3ccc(C(=O)O)cc3)c(Cl)nc2c1	41.6% (active)
O=C(CCCN1C(=O)c2cccc3cccc(c23)C1=O)N1CCN(Cc2ccc3c(c2)OCO3)CC1	-5.35% (inactive)
CC1(OC(=O)C2CCCC2)C(=O)C=C2C=C(c3ccc(C#N)cc3)OC=C2C1=O (centres undefined)	50.7% (active)
CCC(NC(=O)C1C2C=CC3(CN(Cc4ccccc4)C(=O)C13)O2)c1ccccc1 (centres undefined)	0.21% (inactive)
COc1ccccc1C(=O)NCCC(=O)NN1C(=O)NC2(CCCCC2)C1=O	-4.93% (inactive)
COc1ccc(C(=O)OCCN(C)C2CN(Cc3cn(Cc4cccc(C)c4)nn3)S(=O)(=O)C2)cc1OC (centres undefined)	0.03% (inactive)
O=C(CSc1nnc(-c2ccccn2)n1-c1ccccc1)Nc1ccc2c(c1)OCO2	1.36% (inactive)
COC(=O)[C@]12C[C@H](CC(=O)N3CCOCC3)C(=O)N(Cc3ccc(Cl)cc3Cl)C1=C[C@H](C(C)C)O[C@@H]2C1CC1	4.69% (inactive)
COc1cccc2sc(NNC(=O)c3nc4ccccc4s3)nc12	62.5% (active)
O=C1C2C3C=CC(C3)C2C(=O)N1c1ccc(S(=O)(=O)Nc2nccs2)cc1 (centres undefined)	0.76% (inactive)
CC(=O)Oc1ccc(N(C(C)=O)S(=O)(=O)c2ccc3ccccc3c2)cc1Br	2.18% (inactive)
Cc1ccc(S(=O)(=O)N(C)CC(=O)NCCc2c[nH]c3ccccc23)cc1	0.8% (inactive)
C=CCN1C(=O)[C@H](CC(=O)N2CCN(C(=O)OCC)CC2)[C@@]2(C(=O)OCC)CCCC=C12	0.1% (inactive)
CCC(C(=O)Nc1ncccn1)(C(F)(F)F)C(F)(F)F	-0.05% (inactive)
O=S(=O)(Nc1ncnc2sccc12)c1cccc(F)c1	5.08% (inactive)
O=c1c(-c2ccc3c(c2)OCCO3)c(C(F)(F)F)oc2cc(O)cc(O)c12	22.9% (inactive)
N#Cc1c(NC(=O)C2CCCO2)sc2c1CCCCC2 (centres undefined)	-2.89% (inactive)
Cc1ccccc1CN1CCCCC(NC(=O)Nc2ccccc2F)C1=O (centres undefined)	4.44% (inactive)

SMILES	inhibition
Cc1cc(F)ccc1S(=O)(=O)Nc1ncnc2scc(-c3ccc(F)cc3)c12	40.3% (active)
Cc1noc(C)c1S(=O)(=O)Nc1ccc(C(=O)O)cc1	-0.8% (inactive)
O=C(c1cc(-c2ccc(Cl)s2)nc2ccccc12)N1CCOCC1	3.5% (inactive)
N[C@@H](Cc1ccccc1)C(=O)N1CCC[C@@H]1C(=O)N1CCC2CCN(S(=O)(=O)c3ccccc3)CC21 (some centres undefined)	0.99% (inactive)
CCc1ccc(C2=CC(=O)CC(C)(C)C2=O)cc1	3.63% (inactive)
Cc1ccc(-n2c(SCC(=O)Nc3cccc4ccccc34)nnc2-c2ccccn2)cc1	3.79% (inactive)
O=C(OC12CCCN(C1)/C(=C/c1cccnc1)C2)C1CCCC1 (centres undefined)	-0.17% (inactive)
Cc1ccccc1OS(=O)(=O)c1cccc([N+](=O)[O-])c1	0.69% (inactive)
C=CC[C@]12C[C@@]3(O[C@H](c4ccc(C(F)(F)F)cc4)N=C3C[C@H](c3ccc(OC)cc3)[C@H]1C)N(C1CCN(Cc3ccccc3)CC1)C2=O	5.05% (inactive)
COc1ccc(/C=C(/NC(=O)c2ccco2)C(=O)Nc2ccc(C(C)=O)cc2)cc1	1.57% (inactive)
O=C(COC(=O)c1ccc(NS(=O)(=O)c2cccs2)cc1O)Nc1ccc(F)cc1	43.1% (active)
COC(=O)[C@]12C[C@H](CC(=O)NCc3cccc4ccccc34)C(=O)N(CCc3ccc(OC)c(OC)c3)C1=C[C@H](C1CCCC1)O[C@@H]2C	6.55% (inactive)
CN1C[C@]2(C=C3CCCCC3n3c(=O)n(-c4ccccc4)c(=O)n32)N=C1NC(=O)c1ccccc1 (some centres undefined)	8.01% (inactive)
COc1cccc(NC(=O)COC(=O)c2ccc3ccccc3n2)c1	7.26% (inactive)
COc1cccc(N2CCN(CC(=O)N(C)Cc3ccc(F)cc3)CC2)c1	-1.77% (inactive)
COc1ccc(C(=O)Nc2cccc(/C=C(/CCC(=O)O)c3nc4ccccc4s3)c2)cc1	71.7% (active)
CSc1ccc(CN(C)CC(=O)NCc2ccc(F)cc2)cc1	-7.36% (inactive)
Cc1cccc(C)c1NC(=O)C(c1cccc2ccccc12)n1c(=O)c(-c2ccco2)nc2ccccc21 (centres undefined)	43.8% (active)
Nc1cccc(-c2cc(-c3ccccc3)nc(-c3cccc(N)c3)n2)c1	35.3% (active)
CCCOc1ccc(Cn2c(O)cc(=O)[nH]c2=O)cc1	37.6% (active)
CC(CC(=O)N1CCN(c2ccccc2)CC1)S(=O)(=O)c1ccc2c(c1)NC(=O)CS2 (centres undefined)	-1.08% (inactive)
